This is an account of results in PubChem BioAssay (NCATS).

Where “and” joins values, the source holds several entries; their conditions need not be identical. Identical values can stand only once. Results filed as inconclusive are left out. Calls of active or inactive are those of the source. Unless noted, the call rests on the fitted dose curve; in most records, active means well fitted curve in the direction sought with a large enough effect; inconclusive means small, poorly fitted or top-dose-only effect, or another doubt; inactive means no such curve, though single readings can be large; an effect the other way counts as inactive or inconclusive.

A short description of experiment [1]: Cell Viability - HepG2 (AID 433; calls by dose curve;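 further: potency means the concentration at half of the fitted maximal effect; cells exposed to compound for 40 hours; potency for ATP loss meaning cytotoxicity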). Particulars: qHTS. The gist of the method: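 HepG2 hepatocellular carcinoma cells (1500/well) were treated with compounds for 40 h at 37 °C in complete medium; intracellular ATP was read by CellTiter-Glo luminescence. Data were normalized to DMSO and 100 uM tamoxifen, and AC50 came from Hill fits.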
A general note: qHTS replaces the single test concentration by a dilution series.

Experiment [2] is described as follows: Cell Viability - Mesenchymal (AID 546).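 Further: cells exposed to compound for 40 hours before reading.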 The note with it: mesenchymal cells viability, qHTS; activity change, negative = cytotoxicity: at 91.7 µM (top of the series). In a few lines: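 In this qHTS cytotoxicity format, glomerulus-derived human mesenchymal kidney cells received compound for 40 hr, then luciferase-based ATP quantitation. Concentration-response data were fitted with the Hill equation.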

Experiment [3] is described as follows: Cellular Toxicity (caspase-3) Jurkat (AID 655).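 Further: cells exposed to compound for 16 h at 37 °C before reading.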 The note with it: Jurkat caspase-3 activation, luminescence; caspase-3 activation: at 92.2 µM (top of the series), DMSO = 0%, tamoxifen = 100%. In a few lines:
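Jurkat cells (5000/well) in complete medium were treated with compounds for 16 hr at 37 °C, then Caspase-Glo 3/7 luminescence was read after 20 min at room temperature. Data normalized to DMSO (basal) and 100 uM tamoxifen (100%); AC50 from Hill fit.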

The nature of experiment [4]: Cell Viability - LYMP1-002 - Assay at 16 hr (AID 948).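 Further: 0% = DMSO alone and full effect = 92 µM tetraoctylammonium bromide.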 Particulars: LYMP1-002 lymphoblastoid cell viability; series mostly up to 92.2 µM. In a few lines: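 Human lymphoblastoid cells (LYMP1-002), 2500/well, were preincubated 5 hr at 37 C, then exposed to compounds for 16 hr at 37 C in complete medium. Cellular ATP was read by CellTiter-Glo luminescence after 30 min at room temperature; AC50 from Hill fits.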

Experiment [5] is described as follows: Cell Viability - LYMP2-003 (AID 965).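 Further: cells exposed to compounds for 24 h before reading; 0% = DMSO only and full effect = 92 µM tetraoctylammonium bromide; nearly all actives have a fitted effect of over 50% in size.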 The note with it: LYMP2-003 lymphoblastoid cell viability; series mostly up to 92.2 µM. The gist of the method:
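Human lymphoblastoid cells (2500/well) were pre-incubated 5 hr at 37 C, then exposed to compounds over a concentration range for 24 hr at 37 C. Intracellular ATP was read by CellTiter-Glo luminescence; AC50 came from Hill-equation fits.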

Experiment [6] in a line: Cell Viability - LYMP2-011 (AID 969).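 Further: 0% = DMSO only and full inhibition = 92 µM tetraoctylammonium bromide; nearly all actives have a fitted effect of over 60% in size.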 Particulars: LYMP2-011 lymphoblastoid cells viability; series mostly up to 92.2 µM. In a few lines:
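In this qHTS cytotoxicity format, compounds are tested across concentrations on human lymphoblastoid cells in complete medium for 24 hours at 37 C. Viability is taken as cellular ATP measured by luciferase luminescence.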

Experiment [7] can be described thus: Cell Viability - LYMP2-013 (AID 970).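 Further: 0% = DMSO only and full inhibition = tetraoctylammonium bromide control; nearly all actives have a fitted effect of over 55% in size.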 Particulars: LYMP2-013 lymphoblastoid cells viability; series mostly up to 92.2 µM. The gist of the method: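 Cytotoxicity is scored as a concentration-dependent drop in intracellular ATP in human lymphoblastoid cells after 24 hr compound exposure at 37 C. ATP is quantified by luciferase luminescence, and AC50 values come from Hill-equation modeling.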

Experiment [8] is described as follows: Cell Viability - LYMP2-021 (AID 974).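 Further: compound exposure lasts 24 hours at 37 °C; nearly all actives have a fitted effect of over 55% in size.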 Further: potency means the concentration at half of the fitted maximal effect. On activity change, negative = cytotoxicity: on the % scale 0 is the no-effect control and ±100 the full control effect. The note with it: LYMP2-021 lymphoblastoid cells viability; series mostly up to 92.2 µM. The gist of the method:
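Loss of cellular ATP, measured with a luciferase-based CellTiter-Glo readout, serves as the toxicity signal in human lymphoblastoid cells treated for 24 hours at 37 C. Potency is reported as AC50 from a standard Hill model.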

Experiment [9] is described as follows: Cell Viability - LYMP2-002 (AID 977).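 Further: compound exposure lasted 24 h at 37 °C; plate controls were DMSO only for no effect and 92 µM tetraoctylammonium bromide for full effect.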 The note with it: LYMP2-002 lymphoblastoid cell viability, qHTS; series mostly up to 92.2 µM. The gist of the method:
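In this qHTS viability screen, 2500 human lymphoblastoid cells per well receive compound for 24 hr at 37 C, and luciferase-based ATP luminescence gives the viability signal. Tetraoctylammonium bromide serves as positive control.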

Experiment [10] can be described thus: Cell Viability - LYMP2-008 (AID 980). Further: on the % scale 0 is the no-effect control and ±100 the full control effect; nearly all actives have a fitted effect of over 60% in size. Particulars: LYMP2-008 lymphoblastoid cell viability, qHTS; series mostly up to 92.2 µM. The gist of the method: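 Cells seeded at 2500/well and rested 5 hr at 37 C; compounds added over a concentration range and incubated 24 hr at 37 C; CellTiter-Glo added, 30 min at room temperature; luminescence read and AC50 fitted with Hill model.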

Experiment [11] can be described thus: Cell Viability - LYMP2-012 (AID 982).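 Further: cellular ATP by luciferase luminescence where a drop means cytotoxicity; cells exposed to compound for one day before reading; 0% = DMSO only and full loss = 92 µM tetraoctylammonium bromide; nearly all actives have a fitted effect of over 55% in size.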 Particulars: LYMP2-012 lymphoblastoid cell viability qHTS; series mostly up to 92.2 µM.
A short description of experiment [12]: Cell Viability - LYMP2-014 (AID 983).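 Further: plate controls were DMSO only for no effect and 92 µM tetraoctylammonium bromide for full effect; nearly all actives have a fitted effect of over 50% in size.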 Particulars: LYMP2-014 lymphoblastoid cells, viability qHTS; series mostly up to 92.2 µM. In a few lines: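 Cells are plated at 2500/well and left 5 hr at 37 C. Compounds are added across a concentration range and incubated 24 hr at 37 C in complete medium. CellTiter-Glo is added, and luminescence is read after 30 min at room temperature.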

Experiment [13] can be described thus: Cell Viability - LYMP2-016 (AID 984). Further: on the % scale 0 is the no-effect control and ±100 the full control effect; nearly all actives have a fitted effect of over 55% in size. The note with it: LYMP2-016 lymphoblastoid cell viability, qHTS; series mostly up to 92.2 µM. The gist of the method:
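Human lymphoblastoid cells (LYMP2-016), 2500/well in complete medium, preincubated 5 hr at 37 C, then compound-treated 24 hr at 37 C. Intracellular ATP read by CellTiter-Glo luminescence after 30 min at room temperature; AC50 from Hill-equation concentration-response fits.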

A short description of experiment [14]: Cell Viability - LYMP2-020 (AID 986). The note with it: series mostly up to 92.2 µM. In a few lines: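 Seed 2500 cells per well and incubate 5 hr at 37 C. Add compounds at a concentration series and incubate 24 hr at 37 C. Add CellTiter-Glo, wait 30 min at RT, read luminescence, and fit a Hill curve for AC50.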
Experiment [15] can be described thus: Cell Viability - LYMP2-024 (AID 988). Further: nearly all actives have a fitted effect of over 60% in size. Further: potency means the concentration at half of the fitted maximal effect.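 On activity change, negative = cytotoxicity: plate controls were DMSO only for no effect and 92 µM tetraoctylammonium bromide for full effect.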 The note with it: LYMP2-024 lymphoblastoid cell viability; series mostly up to 92.2 µM. In a few lines:
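qHTS cytotoxicity, human lymphoblastoid line, complete medium; 24 h cpd treatment, 37 C; CellTiter-Glo ATP luminescence readout; tetraoctylammonium bromide positive control; AC50 via Hill fit.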

Experiment [16] can be described thus: Cell Viability - LYMP2-026 (AID 989). Further: on the % scale 0 is the no-effect control and ±100 the full control effect; nearly all actives have a fitted effect of over 50% in size. The note with it: LYMP2-026 lymphoblastoid cell viability, qHTS; series mostly up to 92.2 µM. In a few lines: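 Cells are seeded at 2500 per well and held 5 hr at 37 C. Compounds are added in concentration series for 24 hr, then CellTiter-Glo reagent is applied and luminescence read.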
Experiment [17] can be described thus: Cell Viability - LYMP1-002 - Assay at 40 hr (AID 994).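 Further: 0% = DMSO only and full inhibition = 92 µM tetraoctylammonium bromide; nearly all actives have a fitted effect of over 60% in size.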 The note with it: LYMP1-002 lymphoblastoid cell viability; series mostly up to 92.2 µM. In a few lines: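 Cells are plated at 2500 per well and rested 5 hr at 37 C. Compounds are added and incubated 40 hr at 37 C. CellTiter-Glo reagent is added for 30 min at room temperature before luminescence is read.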

Experiment [18] is described as follows: qHTS assay for small molecule antagonists of retinoid X receptor alpha signaling (AID 588546; active means well fitted inhibition curve with a large enough effect in the signal ratio, with a control signal flat, not every such curve was filed as active; the % refers to the signal ratio; further: potency means the concentration at half of the fitted maximal effect;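 on max response: cells stimulated with 9-cis-retinoic acid as agonist; on the % scale 0 is the no-effect control and ±100 the full control effect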). The note with it: HEK293T RXRa-UAS-bla, beta-lactamase ratio, antagonist mode; measured here: W530 green channel, cytotoxicity proxy. In a few lines:
(§1)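 Beta-lactamase reporter inhibition, read as CCF4 fluorescence ratio (ex 405, em 460/530 nm) after 2 h at RT. HEK293T UAS-bla cells, 2500/well, were stimulated with 9-cis-RA at 500 or 100 nM final alongside test compound for 18 h at 37 C.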

The target in experiment [19] is Retinoic acid receptor RXR-alpha (Homo sapiens) (UniProt P19793). The experiment is described as above. The note with it: HEK293T RXRa-UAS-bla, beta-lactamase ratio, antagonist mode. The gist of the method: as §1
Retinoic acid receptor RXR-alpha (Homo sapiens), sequence (P19793 whole entry, looked up): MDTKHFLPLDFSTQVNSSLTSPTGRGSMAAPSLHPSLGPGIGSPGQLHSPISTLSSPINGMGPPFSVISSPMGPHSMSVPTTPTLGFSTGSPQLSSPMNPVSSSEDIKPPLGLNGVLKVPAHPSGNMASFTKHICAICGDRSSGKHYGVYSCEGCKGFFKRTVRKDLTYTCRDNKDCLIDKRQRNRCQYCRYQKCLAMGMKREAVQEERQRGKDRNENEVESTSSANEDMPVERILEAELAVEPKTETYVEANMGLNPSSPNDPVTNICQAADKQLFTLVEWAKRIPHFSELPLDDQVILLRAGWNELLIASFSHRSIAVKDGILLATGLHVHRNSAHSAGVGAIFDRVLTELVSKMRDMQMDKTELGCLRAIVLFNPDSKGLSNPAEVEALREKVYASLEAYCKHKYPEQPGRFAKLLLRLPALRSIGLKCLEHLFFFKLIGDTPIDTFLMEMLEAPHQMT
Experiment [20] can be described thus: qHTS assay for environmental chemicals that activate the Aryl hydrocarbon Receptor (AhR) signaling pathway (AID 651777). Further: % of control where 0% means no effect; nearly all actives have a fitted effect of over 15% in size. Particulars: 1A2-DRE human hepatoma cells, luciferase, 24 h; activation: stronger effect = higher value. The gist of the method: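 Induction of CYP1A2 transcription through AhR is detected by luciferase in 1A2-DRE hepatoma cells. Compounds or DMSO act for 24 hr at 37 C before a 30 min One-Glo step at room temperature.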

`C=Cc1cccc(C)c1`: the Potency in [1] is > 92 µM (inactive). The Potency entry in [2], in [3], in experiment [4], in [5], in experiment [6] and in [7] was “inactive” throughout. The Potency entry in experiment [8], in experiment [9], in [10], in [11], in experiment [12] and in [13] was “inactive” throughout. In addition, the Potency result in [14], in experiment [15], in experiment [16] and in experiment [17] was “inactive” in each case. Further, the values for the max response in experiment [18] and in [19] were -7.34% and -5.75% (inactive), respectively. The activation in [20] was -0.0469% (inactive).

`CCCCOC(=O)COc1ccc(Cl)cc1Cl`: in experiment [1], the Potency was > 92 µM (inactive). In addition, the Potency entry in [2], in experiment [3], in [4], in experiment [5], in [6] and in experiment [7] was “inactive” in each case. In addition, the Potency result in experiment [8], in experiment [9], in experiment [10], in experiment [11], in experiment [12] and in experiment [13] was “inactive” throughout. Further, the Potency result in experiment [14], in experiment [15], in [16] and in experiment [17] was “inactive” each time. The max response is -10.2% and -6.39% in experiment [18]; 5.43% (inactive) and -12.7% (inactive) in experiment [19].

Consider `Oc1ccc(O)c2c(O)cccc12`, for which the Potency is > 92 µM (inactive) in experiment [1], 50.1 µM (active) in [8] and 50.1 µM (active) in experiment [15]. In addition, the Potency result in experiment [2], in experiment [4] and in [17] was “inactive” throughout. Besides, the max response in experiment [18] was -12.8%; in experiment [19], -1.49% (inactive).

Take `Cc1c2ccccc2c(C)c2c1ccc1ccccc12`: the Potency result in experiment [2], in experiment [3], in [4], in experiment [5], in experiment [6] and in [7] was “inactive” throughout. In addition, the Potency result in experiment [8], in experiment [9], in experiment [10], in [11], in experiment [12] and in experiment [13] was “inactive” in each case. Further, the Potency result in [14], in experiment [15] and in experiment [16] was “inactive” throughout. Besides, in [18], the max response was -10.9%. Further, the Potency in [19] is 8.91 µM (active).

Take `CCCCCCCC/C=C\CCCCCCCC(=O)N(CCO)CCO`: the Potency in experiment [1] is > 92 µM (inactive). Besides, the caspase-3 activation in experiment [3] is 96.6% (active). Besides, the Potency result in experiment [4], in [5], in experiment [6], in [7], in experiment [8] and in experiment [9] was “inactive” throughout. The Potency entry in experiment [10], in experiment [11], in [12], in experiment [13], in experiment [14] and in [15] was “inactive” throughout. For the same compound, the Potency result in experiment [16] and in [17] was “inactive” each time. The activation in [20] was 2.99% (inactive).

As for `Nc1ccc(N)c(Cl)c1`, the Potency in experiment [1] was > 92 µM (inactive). Besides, the Potency result in [2], in experiment [3], in [4], in [5], in experiment [6] and in experiment [7] was “inactive” in each case. Also, the Potency entry in experiment [8], in [9], in [10], in experiment [11], in [12] and in [13] was “inactive” throughout. Besides, the Potency entry in [14] and in experiment [16] was “inactive” each time. In addition, the results for the max response in experiment [18] and in [19] were 4.58% and 9.54% (inactive), respectively.
